{"source": "PubChem BioAssay (NCATS)", "note": "Inconclusive results are not listed. Active and inactive are the calls of the source. Calls come from the whole dose curve; as a rule, active = well fitted cell-killing curve with a large enough effect; inconclusive = small, poorly fitted or top-dose-only effect; inactive = flat fitted curve, though single readings scatter. % is set by controls: 0 for no effect and ±100 for the full control effect; potency is the fitted concentration of half-maximal effect."}
{"assay": "Cell Viability - LYMP2-017 (AID 972); note: nearly all actives have a fitted effect of over 55% in size", "conditions": "LYMP2-017 lymphoblastoid cell viability; series mostly up to 92.2 µM; activity change, negative = cytotoxicity: at the top concentration", "from_the_text": "NIH Chemical Genomics Center [NCGC]\nNIH Molecular Libraries Screening Centers Network [MLSCN]\nNational Institutes of Environmental Health Sciences [NIEHS]\nNational Toxicology Program [NTP]\nWe have developed a 1536-well cell-based assay for quantitative high throughput screening (qHTS) against a number of cell lines to determine in vitro cytotoxicity of small molecules. This particular assay uses a human lymphoblastoid cell line (LYMP2-017) purchased from Coriell Institute for Medical Research.\nNCGC Assay Protocol Summary:\nThe CellTiter-Glo luminescent cell viability assay (Promega) is a homogeneous method to measure the number of viable cells in culture. The end point readout of this assay is based on quantitation of intracellular ATP, an indicator of metabolic activity, using the luciferase reaction. Luciferase catalyzes the oxidation of beetle Luciferin to oxyluciferin and light in the presence of ATP. The luminescent signal is proportional to amount of ATP present.\nUsing the CellTiter-Glo luminescent cell viability assay, the amount of cellular ATP was measured in the lymphoblastoid cell line with complete culture medium following compound treatment for 24 hours. The assay was performed in opaque white Kalypsys 1536-well plates. In the screen, tetraoctylammonium bromide was used as positive control. Library compounds were measured for their ability to cause acute toxicity in the cell line, as reflected by a decrease in intracellular ATP levels, in a concentration-dependent manner. […] AC50 values were determined from concentration-response data modeled with the standard Hill equation.\nqHTS protocol for CellTiter Glo lymphoblastoid cellular assay\n[Step] [Parameter] [Value] [Description]\n1. Reagent; 5 uL; 2500 lymphoblastoid cells/well\n2. Time; 5 hr; 37 C incubation\n4. Controls; 23 nL; Tetraoctylammonium bromide 6.4pM to 92 uM\n5. Time; 24 hr; 37 C incubation\n6. Reagent; 5 uL; CellTiter Glo reagent\n7. Time; 30 min; Room Temperature\n8. Detection; Luminescence; Viewlux plate reader\nKeywords: cell viability, cytotoxicity, lymphoblastoid cell line, luminescence, NTPHTS, NTPHTS_NCGC, NIEHS, DSSTox, MLSMR, MLSCN, NIH Roadmap, qHTS, NCGC"}
{"smiles": "O=P(OCCCl)(OCCCl)OCCCl", "activity change, negative = cytotoxicity": "12.5% (inactive)"}
{"smiles": "Nc1ccc(Cc2ccc(N)cc2)cc1", "activity change, negative = cytotoxicity": "-5.75% (inactive)"}
{"smiles": "Nc1ccc(Cc2ccc(N)c(Cl)c2)cc1Cl", "activity change, negative = cytotoxicity": "1.86% (inactive)"}
{"smiles": "O=S(=O)(O)F", "activity change, negative = cytotoxicity": "-1.1% (inactive)"}
{"smiles": "OCCCCO", "activity change, negative = cytotoxicity": "4.35% (inactive)"}
{"smiles": "Cc1ccc(N=C=O)cc1N=C=O", "activity change, negative = cytotoxicity": "-0.291% (inactive)"}
{"smiles": "ClCCOCCCl", "activity change, negative = cytotoxicity": "-1.58% (inactive)"}
{"smiles": "Brc1ccc(Oc2ccc(Br)cc2Br)c(Br)c1", "activity change, negative = cytotoxicity": "-3.07% (inactive)"}
{"smiles": "CC(C)(C)C(O)(CCc1ccc(Cl)cc1)Cn1cncn1", "note": "(stereo not given)", "activity change, negative = cytotoxicity": "-18.3% (inactive)"}
{"smiles": "FC(Cl)(Cl)Cl", "activity change, negative = cytotoxicity": "-3.18% (inactive)"}
{"smiles": "CC(C)OS(C)(=O)=O", "activity change, negative = cytotoxicity": "-7.58% (inactive)"}
{"smiles": "CN(C)c1ccc(N)cc1", "Potency": "50.1 µM (active)"}
{"smiles": "O=[N+]([O-])c1cc(Cl)c(Cl)c(Cl)c1", "activity change, negative = cytotoxicity": "-11% (inactive)"}
{"smiles": "Nc1cc(Cl)cc(Cl)c1", "activity change, negative = cytotoxicity": "-7.69% (inactive)"}
{"smiles": "ClC(Br)Br", "activity change, negative = cytotoxicity": "5.93% (inactive)"}
{"smiles": "ClCCOCOCCCl", "activity change, negative = cytotoxicity": "5.35% (inactive)"}
{"smiles": "CN1CSC(=S)N(C)C1", "Potency": "25.1 µM (active)"}
{"smiles": "CC(C)(Cl)Cl", "activity change, negative = cytotoxicity": "1.28% (inactive)"}
{"smiles": "Cc1cc(C)cc(OP(=O)(Oc2cc(C)cc(C)c2)Oc2cc(C)cc(C)c2)c1", "activity change, negative = cytotoxicity": "-11.5% (inactive)"}
{"smiles": "N#CCBr", "activity change, negative = cytotoxicity": "-3.49% (inactive)"}
{"smiles": "COc1ccccc1N", "activity change, negative = cytotoxicity": "-2.58% (inactive)"}
{"smiles": "Oc1ccc(Cl)c(Cl)c1Cl", "activity change, negative = cytotoxicity": "9.44% (inactive)"}
{"smiles": "Nc1ncc([N+](=O)[O-])s1", "activity change, negative = cytotoxicity": "-1.05% (inactive)"}
{"smiles": "O=[N+]([O-])c1ccc(Cl)cc1", "activity change, negative = cytotoxicity": "-5.28% (inactive)"}
{"smiles": "CCCCOCC1CO1", "note": "(stereo not given)", "activity change, negative = cytotoxicity": "2.03% (inactive)"}
{"smiles": "CCOP(=S)(OCC)Oc1nc(Cl)c(Cl)cc1Cl", "activity change, negative = cytotoxicity": "-5.14% (inactive)"}
{"smiles": "CCN(CC)CCO", "activity change, negative = cytotoxicity": "-6.47% (inactive)"}
{"smiles": "C=CC(=O)OC", "activity change, negative = cytotoxicity": "-8.47% (inactive)"}
{"smiles": "C(CCOCC1CO1)COCC1CO1", "note": "(stereo not given)", "activity change, negative = cytotoxicity": "-13.2% (inactive)"}
{"smiles": "c1ccc(NNc2ccccc2)cc1", "activity change, negative = cytotoxicity": "-0.0397% (inactive)"}
{"smiles": "CC[N+](=O)[O-]", "activity change, negative = cytotoxicity": "-10.8% (inactive)"}
{"smiles": "Clc1cccc(Cl)c1Cl", "activity change, negative = cytotoxicity": "-5.87% (inactive)"}
{"smiles": "COP(=S)(OC)SCn1nnc2ccccc2c1=O", "activity change, negative = cytotoxicity": "-2.41% (inactive)"}
{"smiles": "S=C1NCCN1", "activity change, negative = cytotoxicity": "-16.3% (inactive)"}
{"smiles": "O=[N+]([O-])c1ccccc1O", "activity change, negative = cytotoxicity": "-6.66% (inactive)"}
{"smiles": "CCCCCCCCCCCCCl", "activity change, negative = cytotoxicity": "6.13% (inactive)"}
{"smiles": "CCBr", "activity change, negative = cytotoxicity": "-9.4% (inactive)"}
{"smiles": "O=[N+]([O-])c1ccc(O)c([N+](=O)[O-])c1", "activity change, negative = cytotoxicity": "-1.63% (inactive)"}
{"smiles": "CN(C)c1ccc(N=Nc2ccccc2)cc1", "activity change, negative = cytotoxicity": "-18.1% (inactive)"}
{"smiles": "CC(C)Br", "activity change, negative = cytotoxicity": "1.02% (inactive)"}
